system: PRKG2; details: concentration: 1 μM, replicates: in singlicate; n = 1
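Note: KINOMEscan kinase panel screen.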

Row | SMILES | %Inh
1 | COc1ccc(Nc2nccc(N3CCC(NC(=O)C(C)c4ccc(Cl)cc4)CC3)n2)cc1 (stereo not drawn) [GSK1379812] | 17%
2 | CC(=O)c1c(C)c2cnc(Nc3ccc(N4CCNCC4)cn3)nc2n(C2CCCC2)c1=O | 0%
3 | Nc1nccc(-c2c(-c3ccc(F)cc3)ncn2C2CCN(Cc3ccccc3)CC2)n1 [SB-219980] | 0%
4 | Fc1ccc(-c2nc3n(c2-c2ccncc2)CCS3)cc1 [GI98581] | 0%
5 | COc1cccc(CNC(=O)NC2CCN(c3ccnc(Nc4ccc(F)cc4)n3)C2)c1 (stereo not drawn) [GSK1379723] | 0%
6 | c1ccc(-c2ccnc3[nH]ccc23)cc1 [SB-693578] | 2%
7 | Cc1ccc(NC(=O)c2ccc(Cl)cc2)cc1-c1ccc(C(=O)Nc2ccncc2)cc1 [GSK1398467] | 0%
8 | CNCc1ccc2nc(NC(=O)c3ccc(C(C)(C)C)cc3)cn2c1 | 21%
9 | COc1ccc(-c2coc3ccc(-c4nnc(C)o4)cc23)cc1 | 0%
10 | O=C(Nc1n[nH]c2nc(-c3ccco3)c(Br)cc12)C1CCN(Cc2ccccc2)C1.O=C(O)[C@H](O)[C@@H](O)C(=O)O (stereo not drawn) [SB-742034] | 2%
11 | Cc1c(Cn2c(C)c(C)n3c(=O)cc(N4CCOCC4)nc23)cccc1C(F)(F)F [GSK2328680] | 91.2%
12 | COC(=O)C(NC(=O)NC1CCN(c2ccnc(Nc3ccc(F)cc3)n2)C1)c1ccccc1 (stereo not drawn) [GSK1379712] | 0%
13 | Cc1ccc(NC(=O)Nc2ccc(Cl)cc2)cc1-c1ccc(C(=O)Nc2ccncc2)cc1 [GSK1398472] | 0%
14 | Cc1ccc(-c2nc(Nc3ccncc3)c3ccccc3n2)s1 [GSK189015] | 0%
15 | CC(C)c1cc(-c2ccc3c(N)n[nH]c3c2)nc(N)n1 [GSK2250882] | 14%
16 | CC(=O)c1cccc(NC(=O)NC2CCN(c3ccnc(Nc4ccc(F)cc4)n3)C2)c1 (stereo not drawn) [GSK1379710] | 31%
17 | Cc1ccccc1Cn1ccn2c(=O)cc(N3CCOCC3)nc12 [GSK2269905] | 0%
18 | CNc1nc(-c2ccc3c(N)n[nH]c3c2)cc(N2C[C@@H](C(=O)Nc3ccccc3)CC[C@H]2C)n1 [GSK2298859] | 32%

Row | SMILES | %Inh
19 | Fc1ccc(-c2nc[nH]c2-c2ccncc2)cc1 [SB-217360] | 0%
20 | Cc1cccc2c(-c3ccncn3)c(-c3ccc(F)cc3)nn12 [GW515532] | 0%
21 | COc1ccc(Nc2nccc(NCCNC(=O)Nc3cc(C)ccc3C)n2)cc1 [GSK1379899] | 0%
22 | CS(=O)(=O)CCNCc1nc(-c2ccc3ncnc(Nc4ccc(OCc5ccccc5)c(Cl)c4)c3c2)cs1.Cl [GW582764] | 1%
23 | NS(=O)(=O)c1cccc(N/C=C2\C(=O)Nc3ccc(S(=O)(=O)Cc4c(Cl)cccc4Cl)cc32)c1 [GSK398099] | 100%
24 | CC(=O)c1c(C)c2cnc(Nc3ccn(C)n3)nc2n(C2CCCC2)c1=O | 0%
25 | Cn1cncc1-c1cc2c(Nc3ccc(OCc4ccccc4)cc3)ncnc2cn1 [GW281179] | 100%
26 | COc1ccc(CSc2nnc(-c3ccc4c(c3)CCO4)o2)cc1 | 0%
27 | CN1c2ccc(-c3ccc(C(N)=O)cc3)cc2-c2[nH]ncc2S1(=O)=O | 2%
28 | CC(C)c1ccc(O)cc1Nc1ccnc2ccc(C(F)(F)F)cc12 [GW482059] | 0%
29 | O=C(Nc1n[nH]c2nc(-c3cccs3)c(Br)cc12)C1CCCC1 [SB-743341] | 0%
30 | CS(=O)(=O)CCNCc1nc(-c2ccc3ncnc(Nc4ccc5c(cnn5Cc5ccccc5)c4)c3c2)cs1.Cl.Cl [GW569716] | 0%
31 | Cl.Cl.Cl.N#Cc1ccc(CCNc2nccc(-c3cccc(CN4CCNCC4)c3)n2)cc1 [GSK2137462] | 4%
32 | Fc1ccc(-c2nn3cccc(F)c3c2-c2ccncc2)cc1 [GW475620] | 0%
33 | COc1ccc(CSc2nnc(-c3ccc4ncsc4c3)o2)cc1C(F)(F)F | 0%
34 | Cc1ccc(NC(=O)Nc2ccccc2F)cc1-c1ccc(C(=O)Nc2ccncc2)cc1 [GSK1398477] | 0%
35 | O=C1NC(=O)C(c2ccc(Cl)cc2)=C1Nc1cccc(Cl)c1 [SB-317651] | 0%
36 | CNc1nc(-c2ccc3c(N)n[nH]c3c2)cc(N2C[C@@H](C(=O)NC3CCCCC3)OC[C@H]2C)n1 [GSK2375584] | 18%

system: T1, PRKR; details: concentration: 1 μM, replicates: in singlicate; n = 1
T1 construct: gene EIF2AK2

Row | SMILES | %Inh
37 | COc1ccc(Nc2nccc(N3CCC(NC(=O)C(C)c4ccc(Cl)cc4)CC3)n2)cc1 (stereo not drawn) [GSK1379812] | 0%
38 | CC(=O)c1c(C)c2cnc(Nc3ccc(N4CCNCC4)cn3)nc2n(C2CCCC2)c1=O | 0%
39 | Nc1nccc(-c2c(-c3ccc(F)cc3)ncn2C2CCN(Cc3ccccc3)CC2)n1 [SB-219980] | 0%
40 | Fc1ccc(-c2nc3n(c2-c2ccncc2)CCS3)cc1 [GI98581] | 0%
41 | COc1cccc(CNC(=O)NC2CCN(c3ccnc(Nc4ccc(F)cc4)n3)C2)c1 (stereo not drawn) [GSK1379723] | 0%
42 | c1ccc(-c2ccnc3[nH]ccc23)cc1 [SB-693578] | 0%
43 | Cc1ccc(NC(=O)c2ccc(Cl)cc2)cc1-c1ccc(C(=O)Nc2ccncc2)cc1 [GSK1398467] | 4%
44 | CNCc1ccc2nc(NC(=O)c3ccc(C(C)(C)C)cc3)cn2c1 | 0%
45 | COc1ccc(-c2coc3ccc(-c4nnc(C)o4)cc23)cc1 | 0%
46 | O=C(Nc1n[nH]c2nc(-c3ccco3)c(Br)cc12)C1CCN(Cc2ccccc2)C1.O=C(O)[C@H](O)[C@@H](O)C(=O)O (stereo not drawn) [SB-742034] | 5%
47 | Cc1c(Cn2c(C)c(C)n3c(=O)cc(N4CCOCC4)nc23)cccc1C(F)(F)F [GSK2328680] | 0%
48 | COC(=O)C(NC(=O)NC1CCN(c2ccnc(Nc3ccc(F)cc3)n2)C1)c1ccccc1 (stereo not drawn) [GSK1379712] | 0%
49 | Cc1ccc(NC(=O)Nc2ccc(Cl)cc2)cc1-c1ccc(C(=O)Nc2ccncc2)cc1 [GSK1398472] | 1%
50 | Cc1ccc(-c2nc(Nc3ccncc3)c3ccccc3n2)s1 [GSK189015] | 0%
51 | CC(C)c1cc(-c2ccc3c(N)n[nH]c3c2)nc(N)n1 [GSK2250882] | 6%
52 | CC(=O)c1cccc(NC(=O)NC2CCN(c3ccnc(Nc4ccc(F)cc4)n3)C2)c1 (stereo not drawn) [GSK1379710] | 13%
53 | Cc1ccccc1Cn1ccn2c(=O)cc(N3CCOCC3)nc12 [GSK2269905] | 0%
54 | CNc1nc(-c2ccc3c(N)n[nH]c3c2)cc(N2C[C@@H](C(=O)Nc3ccccc3)CC[C@H]2C)n1 [GSK2298859] | 0%

Row | SMILES | %Inh
55 | Fc1ccc(-c2nc[nH]c2-c2ccncc2)cc1 [SB-217360] | 0%
56 | Cc1cccc2c(-c3ccncn3)c(-c3ccc(F)cc3)nn12 [GW515532] | 0%
57 | COc1ccc(Nc2nccc(NCCNC(=O)Nc3cc(C)ccc3C)n2)cc1 [GSK1379899] | 0%
58 | CS(=O)(=O)CCNCc1nc(-c2ccc3ncnc(Nc4ccc(OCc5ccccc5)c(Cl)c4)c3c2)cs1.Cl [GW582764] | 0%
59 | NS(=O)(=O)c1cccc(N/C=C2\C(=O)Nc3ccc(S(=O)(=O)Cc4c(Cl)cccc4Cl)cc32)c1 [GSK398099] | 0%
60 | CC(=O)c1c(C)c2cnc(Nc3ccn(C)n3)nc2n(C2CCCC2)c1=O | 0%
61 | Cn1cncc1-c1cc2c(Nc3ccc(OCc4ccccc4)cc3)ncnc2cn1 [GW281179] | 0%
62 | COc1ccc(CSc2nnc(-c3ccc4c(c3)CCO4)o2)cc1 | 0%
63 | CN1c2ccc(-c3ccc(C(N)=O)cc3)cc2-c2[nH]ncc2S1(=O)=O | 6%
64 | CC(C)c1ccc(O)cc1Nc1ccnc2ccc(C(F)(F)F)cc12 [GW482059] | 0%
65 | O=C(Nc1n[nH]c2nc(-c3cccs3)c(Br)cc12)C1CCCC1 [SB-743341] | 0%
66 | CS(=O)(=O)CCNCc1nc(-c2ccc3ncnc(Nc4ccc5c(cnn5Cc5ccccc5)c4)c3c2)cs1.Cl.Cl [GW569716] | 0%
67 | Cl.Cl.Cl.N#Cc1ccc(CCNc2nccc(-c3cccc(CN4CCNCC4)c3)n2)cc1 [GSK2137462] | 0%
68 | Fc1ccc(-c2nn3cccc(F)c3c2-c2ccncc2)cc1 [GW475620] | 0%
69 | COc1ccc(CSc2nnc(-c3ccc4ncsc4c3)o2)cc1C(F)(F)F | 3%
70 | Cc1ccc(NC(=O)Nc2ccccc2F)cc1-c1ccc(C(=O)Nc2ccncc2)cc1 [GSK1398477] | 0%
71 | O=C1NC(=O)C(c2ccc(Cl)cc2)=C1Nc1cccc(Cl)c1 [SB-317651] | 0%
72 | CNc1nc(-c2ccc3c(N)n[nH]c3c2)cc(N2C[C@@H](C(=O)NC3CCCCC3)OC[C@H]2C)n1 [GSK2375584] | 4%

Reference: PMC5540273 (PLoS ONE, 2017)
